# Compounds without any hit were thinned out: in the full panel of roughly 83,000, 20% have a hit.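 Cells were grown in 96-well plates and exposed to the test compound at a single concentration for 48 hours; results are reported as percent growth, with values below 10 considered active.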 Unmarked numbers belong to inactive results. The source made the active and inactive calls.
# Tested on: SN12C renal
# Assay: NCI-60 one-dose screen, 48 h (100 = growth as untreated, 0 = no growth, -100 = all killed)
# Conditions: 10 µM unless noted
row,SMILES,growth
1,COc1ccc(-n2cc(-c3ccc(Cl)c(Cl)c3)[nH]c2=O)cc1OC,102%
2,CN1CCN(S(=O)(=O)O[C@@H]2C(=O)N(c3cc4c5ccccc5ccc4c4ccccc34)[C@H]2c2ccc(F)cn2)CC1,92.2%
3,O=C(O)CCNC1CCCCC1,88.3%
4,C#C[C@@]1(O)[C@@H](CO)O[C@@H](n2cc(I)c3c(N)ncnc32)[C@@H]1O,6.87% (active)
5,COC1=CC2C=C(C3N(c4ccccc4)NC(=O)[C@@H]4CCCN34)C(=O)NC2C=C1 (stereo partly drawn),107%
6,CCCCc1n(Cc2ccc3ccccc3n2)cc[n+]1Cc1ccc2ccccc2c1,1.13% (active)
7,CN1CCN(/C=C2\CC(C(=O)NCc3ccc(Cl)cc3Cl)NC2=O)CC1 (stereo not drawn),106%
8,O=C1NC(SCc2ccc(F)cc2)=N/C1=C/c1cccc(OCc2ccc(Cl)cc2)c1,22.1%
9,NS(=O)(=O)c1ccc(-n2ncc(NC(=O)Nc3ccc(S(=O)(=O)Nc4nccs4)cc3)c2-c2ccccc2)cc1,98.8%
10,N#CC(C#N)=C1NC(c2ccccc2)=C(c2ccccc2)C(c2ccccc2Cl)=C1C#N,111%
11,CCOc1ccccc1C(=O)/C=C/c1cc2ccccc2[nH]c1=O,-20.9% (active)
12,Cc1ccc2nc3nc4ccc[nH]c4cc3c2c1,105%
13,C=C1C(=O)O[C@H]2[C@H]1CC/C(C=Nc1c(N)cc(C(F)(F)F)cc1Br)=C\CC[C@@]1(C)O[C@@H]21,-21.8% (active)
14,NC(N)=NC(N)=Nc1cc2ccccc2c2ccccc12,35.4%
15,O=C(Nc1ccc(S(=O)(=O)NC2CCCCCC2)cc1)C(c1ccccc1)S(=O)(=O)c1ccc(F)cc1 (stereo not drawn),12.6%
16,O=c1[nH]c2ccccc2cc1-c1nc2ccncc2[nH]1,94.3%
17,Cc1cccc(C)c1NCc1nnc(-c2ccco2)o1,94.8%
18,Cc1ccc(-c2nc(C#N)c(S(=O)(=O)N(C)CCO)o2)cc1,51%
19,Nc1c(C(=O)Nc2ccccc2Cl)sc2nc3c(cc12)CN(Cc1ccccc1)CC3,101%

row,SMILES,growth
1,C#Cc1ccccc1NC(=O)c1sc2nc3c(cc2c1N)CCCCCC3,58.5%
2,CCOCc1cc(C(C)(C)C)ccc1O,102%
3,C=C(C)[C@@H]1CC[C@]2(C(=O)OCCOCCOCC[P+](c3ccccc3)(c3ccccc3)c3ccccc3)CC[C@]3(C)[C@H](CC[C@@H]4[C@@]5(C)CC[C@H](OC(=O)C(Cl)Cl)C(C)(C)[C@@H]5CC[C@]43C)[C@@H]12,-46.9% (active)
4,CNCc1cccc2c1OCCOCCOCCN(CCN1CCOCC1)S(=O)(=O)c1ccc(cc1)-c1cnc(N)c(n1)C(=O)N2,68.4%
5,Cc1c(Cl)cccc1NC(=O)c1sc2nc3c(cc2c1N)CN(Cc1ccccc1)CC3,59.2%
6,C=C(C)[C@@H]1CC[C@]2(C(=O)NCCCO)CC[C@]3(C)[C@H](CC[C@@H]4[C@@]5(C)CCCNC(C)(C)[C@@H]5CC[C@]43C)[C@@H]12,70.9%
7,COc1cc(/C=N/Nc2nc(-c3ccc(F)cc3)c(C#N)c(N3CCOCC3)n2)ccc1O,89.4%
8,C=C(C)[C@@H]1CC[C@]2(C(=O)N=C=S)CC[C@]3(C)[C@H](CC[C@@H]4[C@@]5(C)CCC(=O)C(C)(C)[C@@H]5CC[C@]43C)[C@@H]12,19.2%
9,CC1CCCN(CCCCCOc2ccc3oc4ccc(Cl)cc4c(=O)c3c2)C1 (stereo not drawn),74.6%
10,O=C(Nc1cccc(-c2cccc(F)c2)c1)C1CCN(Cc2cccc3cccnc23)CC1,74.2%
11,CC(=O)Nc1ccc2c(c1)Cc1cc(F)ccc1-2,107%
12,COc1ccc2[nH]c(=O)c(/C=C/C(=O)/C=C/c3ccc(O)c(OC)c3)cc2c1,4.69% (active)
13,CC1=C/C(=N\N=C2/C=C(C)CC(C)(C)C2)CC(C)(C)C1,108%
14,NC(=O)c1ccc(C2C3=C(CCCC3=O)OC3=C2C(=O)c2ccccc2C3=O)cc1 (stereo not drawn),-3.43% (active)
15,N#CC1(C#N)C2=C(CCCC2)NC(c2c(F)cccc2Cl)C1(C#N)C#N (stereo not drawn),72.1%
16,CCCCn1c(=O)c(/C=C/C(=O)/C=C/c2ccc(OC)cc2)cc2cc(Cl)ccc21,75.9%
17,CCOC(=O)c1ccc(Nc2ncnc3ccc(NC(=O)c4ccccc4)cc23)cc1,102%
18,NS(=O)(=O)c1ccc(-n2nc(-c3ccccc3)ccc2=O)cc1,97.7%
19,CC(=O)Nc1nc2c(c(N)c1C#N)C(c1cccc(Cl)c1)C1=C(CCCC1=O)N2c1sc2c(c1C#N)CCCC2 (stereo not drawn),52.3%
